These results are taken from the supplement of paper PMC10670038.

Structures can show the parent of a compound that is named as a salt. ± gives the standard deviation of the averaged measurements. The full ranking holds about 2,000 compounds; the median of “relative cell viability vs DMSO, compound alone” is about 1.1, and the lowest 2% start at about 0.29. The list comes from a sample in which the lowest values are over-represented; it also holds similar structures and randomly drawn compounds.

This test relates to TE10. Briefly: relative cell viability vs DMSO, compound alone (fraction); TE10 is an esophageal squamous carcinoma line; higher = less cytotoxic. Conditions: 2 µM; 48 h. The protocol: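 TE10 ESCC cells (1,000/well, 384-well plates) were treated with Selleck bioactive library compounds at 2 uM alone for 48 h. Viability was read by CellTiter-Glo and expressed relative to DMSO wells. Two technical replicates (A, B).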
`CC(=O)NC(Cc1ccc(O)cc1)C(=O)NC(CCCN=C(N)N)C(=O)NC(Cc1ccccc1)C(N)=O` (stereo unspecified) showed a relative cell viability of 0.828 ± 0.052.
Next, `COC[C@H](NC(=O)c1cnc(C)s1)C(=O)N[C@@H](COC)C(=O)N[C@@H](Cc1ccccc1)C(=O)[C@@]1(C)CO1` [Oprozomib (ONX 0912)]: 0.0586 ± 0.0043.
`CC(C)c1nc(CN(C)C(=O)N[C@@H](CCN2CCOCC2)C(=O)N[C@H](CC[C@H](Cc2ccccc2)NC(=O)OCc2cncs2)Cc2ccccc2)cs1` [Cobicistat (GS-9350)] yielded a relative cell viability of 1.11 ± 0.05.
Next, `CC(C)CC(CC(=O)NO)C(=O)N[C@@H](Cc1ccc2ccccc2c1)C(=O)N[C@@H](C)C(=O)NCCN` (stereo partly specified): 1.04 ± 0.077; `O=C(Cc1ccc(-c2ccc(OCCN3CCOCC3)cc2)cn1)NCc1ccccc1`: 0.816 ± 0.05; `CC(C)C[C@H](NC(=O)[C@H](CCc1ccccc1)NC(=O)CN1CCOCC1)C(=O)N[C@@H](Cc1ccccc1)C(=O)N[C@@H](CC(C)C)C(=O)[C@@]1(C)CO1` [Carfilzomib (PR-171)]: 0.0894 ± 0.0027.
Next, `C[C@H](N[C@@H](CCc1ccccc1)C(=O)O)C(=O)N1CCC[C@H]1C(=O)O` [Enalaprilat Dihydrate]: 1.12 ± 0.029; `COC(=O)[C@H](Cc1ccccc1)NC(=O)[C@@H](N)CC(=O)O` [Aspartame]: 1.06 ± 0.036; `COc1ccc(C[C@H](NC(=O)[C@H](C)NC(=O)CN2CCOCC2)C(=O)N[C@@H](Cc2ccccc2)C(=O)[C@@]2(C)CO2)cc1`: 0.0804 ± 0.0014.
Next, `O=C(NCC1(c2nc(-c3ccccc3)cs2)CCOCC1)c1cccc(-c2noc(C(F)(F)F)n2)c1`: 0.8055 ± 0.0031; `C/C(=N\NC(=O)c1cccc(S(=O)(=O)N2CCOCC2)c1)c1cc(Cl)ccc1O`: 0.87899 ± 0.00067.
`CC1(COc2ccc3c(c2)ncn3-c2ccc3cccc(N4CCC(N)CC4)c3n2)COC1` displayed a relative cell viability of 1.1 ± 0.033.
Next, `O=C(NCc1ccc(Oc2ccccc2)cc1)c1nc(-c2cc(Br)c(O)c(Br)c2)no1`: 1.17 ± 0.012; `CNC(=C[N+](=O)[O-])NCCSCc1csc(CN(C)C)n1` [Nizatidine]: 1.08 ± 0.056.
In turn, `CC(=O)N[C@H]1[C@H]([C@H](O)[C@H](O)CO)OC(C(=O)O)=C[C@@H]1NC(=N)N` [Zanamivir] had a relative cell viability of 1.13 ± 0.049.
`CO/N=C(\C(=O)N[C@@H]1C(=O)N2C(C(=O)OCOC(=O)C(C)(C)C)=C(/C=C\c3scnc3C)CS[C@H]12)c1csc(N)n1` [Cefditoren Pivoxil]: the relative cell viability amounted to 0.991 ± 0.099.
In the case of `C[C@]12C=CC(=O)C=C1CC[C@H]1[C@@H]3C[C@@H](O)[C@](O)(C(=O)CO)[C@@]3(C)C[C@H](O)[C@@]12F` [Triamcinolone] it was 0.9665 ± 0.0039; in that of `OC[C@@H](O)[C@@H](O)[C@@H](O)CO` [Ribitol], 1.126 ± 0.0056.
For `CC1=CC(=O)c2ccccc2C1=O` [Menadione], the relative cell viability is 0.981 ± 0.01.
On to `CC(C)(C)C(=O)Nc1ccc2c(c1)C(=O)C(=O)c1ccccc1-2`, for which the relative cell viability is 0.0653 ± 0.0041.
In turn, `CC(=O)Nc1ccccc1` [Acetanilide] showed a relative cell viability of 0.976 ± 0.25.
In turn, `O=C(Nc1cccc(C(F)(F)F)c1)Nc1cc(S(=O)(=O)NC2CC2)ccc1-c1ccsc1` registered a relative cell viability of 0.982 ± 0.031.
For `Cn1c2ccccc2c2c3c(c4c5ccccc5n(CCC#N)c4c21)CNC3=O`, the relative cell viability was found to be 1 ± 0.081.
On to `CN1CCc2nc(C(=O)N[C@@H]3C[C@@H](C(=O)N(C)C)CC[C@@H]3NC(=O)C(=O)Nc3ccc(Cl)cn3)sc2C1` [Edoxaban], for which the relative cell viability worked out at 1.09 ± 0.014.
As for `NC(=O)C1CCCc2c1[nH]c1ccc(Cl)cc21` (stereo unspecified) [EX 527 (Selisistat)], the relative cell viability turned out to be 0.983 ± 0.2.
Compound `CCOC(=O)c1ccc(NC(=O)O[C@H]2[C@H](OC(=O)Nc3ccc4c(c3)OCO4)[C@@H](OC(=O)Nc3ccc4c(c3)OCO4)[C@@H](OC)O[C@@H]2CO)cc1` showed a relative cell viability of 1.16 ± 0.047.
For the compound `Cn1cc(-c2ccc3ncc(Cc4ccc5ncccc5c4)n3n2)cn1`, the relative cell viability came to 1.13 ± 0.055.
As to `COc1ccc(C[C@H](N)C(=O)N[C@H]2[C@@H](O)[C@H](n3cnc4c(N(C)C)ncnc43)O[C@@H]2CO)cc1` [Puromycin 2HCl], the relative cell viability came out at 0.133 ± 0.042.
The compound `COc1nc(N)nc2c1ncn2[C@@H]1O[C@H](CO)[C@@H](O)[C@@H]1O` [Nelarabine] displayed a relative cell viability of 1.11 ± 0.05.
In the case of `CNc1ncnc2c1ncn2[C@@H]1O[C@H](CO)[C@@H](O)[C@H]1O` [N6-methyladenosine (m6A)] it was 0.9679 ± 0.0062.
Next, `CN(C)Cc1cccc(N=C(c2ccccc2)c2c(O)[nH]c3cc(C(=O)N(C)C)ccc23)c1`: 0.903 ± 0.035; `COc1cc2c(NC3CCN(CC4CCCCC4)CC3)nc(N3CCCN(C(C)C)CC3)nc2cc1OCCCN1CCCCC1`: 1 ± 0.13.
`O=C(O)CCCC[C@@H]1SC[C@@H]2NC(=O)N[C@@H]21` [Biotin (Vitamin B7)] returned a relative cell viability of 0.999 ± 0.036.
The compound `CN[C@@H]1[C@H](O)[C@H](NC)[C@H]2O[C@@]3(O)C(=O)C[C@@H](C)O[C@H]3O[C@@H]2[C@H]1O` [Spectinomycin HCl] showed a relative cell viability of 1.03 ± 0.12.
`CN(C)c1cc(NC(=O)CNC(C)(C)C)c(O)c2c1CC1CC3C(N(C)C)C(=O)C(C(N)=O)=C(O)C3(O)C(=O)C1=C2O` (stereo unspecified) [Tigecycline] had a relative cell viability of 1.111 ± 0.0089.
`O=C(C=Cc1ccccc1)NC(NC(=S)Nc1ccc(Cl)cc1)C(Cl)(Cl)Cl` (stereo unspecified) returned a relative cell viability of 1.07 ± 0.03.
`O=C(/C=C/c1cccc(S(=O)(=O)Nc2ccccc2)c1)NO` [Belinostat (PXD101)]: the relative cell viability was found to be 0.216 ± 0.0062.
For `Cn1cc(/C=C/C(=O)c2cccc(F)c2)cc1/C=C/C(=O)NO`, the relative cell viability worked out at 1.11 ± 0.077.
In the case of `CC(=O)Oc1cc2c(s1)CCN(C(C(=O)C1CC1)c1ccccc1F)C2` (stereo unspecified) [Prasugrel] it was 1.139 ± 0.0097; in that of `COc1cc(Nc2ncc(F)c(Nc3ccc4c(n3)NC(=O)C(C)(C)O4)n2)cc(OC)c1OC`, 0.96 ± 0.015.
`COc1cc(Nc2ncc(F)c(Nc3ccc4c(n3)NC(=O)C(C)(C)O4)n2)cc(OC)c1OC` [R406 (free base)] yielded a relative cell viability of 0.844 ± 0.051.
As for `Cc1c(C(=O)Nc2ccc(N3CCC(N4CCOCC4)CC3)c(C#N)c2)cnn1-c1ccc(Cl)cc1`, the relative cell viability was 1.08 ± 0.024.
On to `Cc1c(C(=O)Nc2ccc(Oc3ccnc4[nH]cc(-c5ccccc5)c34)c(F)c2)c(=O)n(-c2ccc(F)cc2)n1C`, for which the relative cell viability stood at 1 ± 0.027.
In the case of `Nc1nc(N)c(N=O)c(OCC2CCCCC2)n1` it was 1.03 ± 0.023; in that of `O=C(Cc1ccccc1)Nc1nnc(CCSCCc2nnc(NC(=O)Cc3ccccc3)s2)s1`, 0.866 ± 0.049.
The compound `CCCc1nn(C)c2c(=O)[nH]c(-c3cc(S(=O)(=O)N4CCN(C)CC4)ccc3OCC)nc12` [Sildenafil Citrate] gave a relative cell viability of 1.2 ± 0.029.
`CC(C)(C)c1ccc(S(=O)(=O)/C=C/C#N)cc1` yielded a relative cell viability of 0.0635 ± 0.0029.
`Cc1ccc(S(=O)(=O)C=CC#N)cc1` gave a relative cell viability of 0.063 ± 0.0047.
On to `CNc1nc(-c2ccc3c(N)n[nH]c3c2)cc(N2C[C@@H](C(=O)NC3CCCCC3)CC[C@H]2C)n1`, for which the relative cell viability worked out at 1.05 ± 0.037.
`COc1c(N2C[C@@H]3CCCN[C@@H]3C2)c(F)cc2c(=O)c(C(=O)O)cn(C3CC3)c12` [Moxifloxacin HCl]: the relative cell viability stood at 1.18 ± 0.016.
In the case of `C[C@]12CC[C@@H]3c4ccc(O)cc4CC[C@H]3[C@@H]1CC[C@@H]2OC(=O)CCC1CCCC1` [Estradiol Cypionate] it was 1.13 ± 0.085.
In the case of `Cn1cc(-c2[nH]c3cc(NC(=O)[C@H](N)C4CCCCC4)cc4c3c2C=NNC4=O)cn1` it was 1.05 ± 0.075; in that of `CCOc1cc([C@@H](CS(C)(=O)=O)N2C(=O)c3cccc(NC(C)=O)c3C2=O)ccc1OC`, 0.887 ± 0.18.
Next, `CC(C)c1nc(CN(C)C(=O)N[C@H](C(=O)N[C@@H](Cc2ccccc2)C[C@H](O)[C@H](Cc2ccccc2)NC(=O)OCc2cncs2)C(C)C)cs1` [Ritonavir]: 1.13 ± 0.062.
`CC(NC(=O)C(Cc1ccccc1)NC(=O)OCc1ccccc1)C(=O)CF` (stereo unspecified): the relative cell viability was 1.14 ± 0.064.
Compound `CCCC[C@@H](C=O)NC(=O)[C@H](CC(C)C)NC(=O)OCc1ccccc1` [Calpeptin] yielded a relative cell viability of 1 ± 0.021.
In the case of `CC(C)C[C@@H](C=O)NC(=O)[C@H](CC(C)C)NC(=O)[C@H](CC(C)C)NC(=O)OCc1ccccc1` it was 0.0786 ± 0.0013.
In the case of `CCCCC(=O)O[C@]1(C(=O)CO)[C@@H](C)C[C@H]2[C@@H]3CCC4=CC(=O)C=C[C@]4(C)[C@@]3(F)[C@@H](O)C[C@@]21C` [Betamethasone valerate (Betnovate)] it was 0.865 ± 0.078.
In the case of `COc1cc(Nc2nc3ccccc3nc2NS(=O)(=O)c2ccc(NC(=O)c3ccc(C)c(OC)c3)cc2)cc(OC)c1` it was 1.15 ± 0.067; in that of `O=C(c1cn(Cc2cncn2Cc2ccc(Br)cc2)cc1-c1cccc2ccccc12)N1CCOCC1`, 0.958 ± 0.015.
Take `CCc1cc(/C(C)=N/OCc2ccc(C3CCCCC3)c(C(F)(F)F)c2)ccc1CN1CC(C(=O)O)C1` [BAF312 (Siponimod)]: the relative cell viability was determined as 1.1 ± 0.07.
`O=C(O)c1cc(/N=N/c2ccc(O)c(C(=O)O)c2)ccc1O` [Olsalazine Sodium] gave a relative cell viability of 1.12 ± 0.12.
On to `CCCCC(C=O)NC(=O)C(CC(C)C)NC(=O)C(CC(C)C)NC(C)=O` (stereo unspecified), for which the relative cell viability stood at 0.266 ± 0.011.
In turn, `CC(=O)N[C@@H](CC(C)C)C(=O)N[C@@H](CC(C)C)C(=O)N[C@H](C=O)CCCNC(=N)N` [Leupeptin Hemisulfate] showed a relative cell viability of 1.09 ± 0.015.
In the case of `CC(C)CCNC(=O)[C@H](CC(C)C)NC(=O)[C@H]1O[C@@H]1C(=O)O` [Loxistatin Acid (E-64C)] it was 1.1 ± 0.019; in that of `Cc1ccc(C(=O)Nc2cccc(C(F)(F)F)c2)cc1Nc1nc(-c2cccnc2)nc2c1cnn2C`, 1.13 ± 0.043; in that of `Cc1cnc(NC(=O)C2=C(O)c3ccccc3S(=O)(=O)N2C)s1` [Meloxicam], 1.11 ± 0.045.
Next, `CC(=O)O[C@]1(C(C)=O)CC[C@H]2[C@@H]3C[C@H](C)C4=CC(=O)C=C[C@]4(C)[C@@]3(F)[C@@H](O)C[C@@]21C` [Fluorometholone Acetate]: 0.914 ± 0.099.
Regarding `CCCCC(=O)O[C@H]1CC[C@H]2[C@@H]3CCc4cc(O)ccc4[C@H]3CC[C@]12C` [Estradiol valerate], the relative cell viability came to 1.07 ± 0.1.
Next, `Cc1ccc(NC(=O)c2ccc(CN3CCN(C)CC3)cc2)cc1Nc1nc(-c2cccnc2)cs1` [Masitinib (AB1010)]: 1.084 ± 0.0069; `CC(C)(C)c1cc(NC(=O)Nc2ccc(-c3cn4c(n3)sc3cc(OCCN5CCOCC5)ccc34)cc2)no1` [Quizartinib (AC220)]: 0.594 ± 0.04.
